Bioassay records as filed in PubChem.
Rab9 prom act – qHTS Assay for Rab9 Promoter Activators; AID 485297, 2010; hit rate 2.8% among 320,000; Potency, µM (titrated, usually from 9.22 µM), inactives show at the highest dose activation, negative = inhibition, hits mostly activators; Huh7 Rab9 promoter-luciferase reporter, luminescence, 24 h; further: % of control where 0% means no effect; nearly all actives have a fitted effect of over 60% in size
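Steps: seed 1500 Huh7 Rab9-luc cells per well, rest 2 h at 37 °C; add compound in DMSO; incubate 24 h; add luciferase reagent, 10 min ambient; read luminescence.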
ELG1 genotoxic – qHTS screen for small molecules that induce genotoxicity in human embryonic kidney (HEK293T) cells expressing luciferase-tagged ELG1; HEK293T ELG1-luciferase reporter, luminescence, 16 h; Potency, µM (top dose mostly 46 µM), inactives show at the top dose activity change, positive = activation, hits mostly activators; hit rate 1.3% among 330,000; further: % of control where 0% means no effect; nearly all actives have a fitted effect of over 60% in size
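Screening used a luciferase reporter fused to human ELG1 in HEK293T cells. Luminescence was read on a CCD plate imager after 16 hr exposure and 30 min ONE-Glo incubation.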
FLuc modulator – qHTS profiling assay for firefly luciferase inhibitor/activator using purifed enzyme and Km concentrations of substrates (counterscreen for miR-21 project). hit rate 6.9% among 360,000. Luciferin 4-monooxygenase (Photinus pyralis), P08659. Potency, µM (doses to about 57.5 µM), inactives show at the top dose activity change, negative = inhibition, hits mostly inhibitors. purified FLuc, Km substrates, luminescence inhibition;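 further: plate controls were vehicle for no effect and reference inhibitor for full effect; nearly all actives have a fitted effect of over 55% in size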
Target sequence (P08659 whole entry, looked up): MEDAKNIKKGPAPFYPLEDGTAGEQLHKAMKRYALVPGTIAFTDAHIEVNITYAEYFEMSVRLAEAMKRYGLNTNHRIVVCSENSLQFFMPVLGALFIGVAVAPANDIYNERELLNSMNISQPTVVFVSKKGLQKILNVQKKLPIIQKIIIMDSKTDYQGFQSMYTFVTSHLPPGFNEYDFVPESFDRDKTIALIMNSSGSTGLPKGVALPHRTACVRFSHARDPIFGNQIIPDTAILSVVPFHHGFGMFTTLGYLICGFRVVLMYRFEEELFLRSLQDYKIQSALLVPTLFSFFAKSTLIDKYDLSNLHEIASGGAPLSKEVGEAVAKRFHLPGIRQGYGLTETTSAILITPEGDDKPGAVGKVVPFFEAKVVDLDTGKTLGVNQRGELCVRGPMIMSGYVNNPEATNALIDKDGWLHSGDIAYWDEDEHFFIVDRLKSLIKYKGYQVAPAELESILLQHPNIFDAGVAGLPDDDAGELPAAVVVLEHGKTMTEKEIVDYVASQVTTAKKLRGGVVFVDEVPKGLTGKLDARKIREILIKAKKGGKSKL
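Purified P. pyralis luciferase (10nM final) with 10uM D-luciferin and 10uM ATP (Km levels) in 50mM Tris acetate pH 7.5, 10mM Mg acetate, 0.01% Tween-20, 0.05% BSA; qHTS 6-point titration, ~60 µM downward; luminescence read.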
Luc counter – Counterscreen for Luciferase (Kinase-Glo TM) Inhibition. Kinase-Glo luciferase, ATP luminescence, 8 min. Potency, µM (series often up to 38.3 µM), for the others: at the top dose activity change, negative = inhibition, actives largely listed as inhibitors. hit rate 0.28% among 200,000; further: on the % scale 0 is the no-effect control and ±100 the full control effect; nearly all actives have a fitted effect of over 60% in size
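Luminescence was the read-out, taken after 8-minute incubation at ambient temperature. Luciferase turned over luciferin with 10 uM ATP in imidazole pH 7.2 buffer containing KCl, MgCl2, Tween 20 and BSA.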
NPC1 promoter act – qHTS Assay for NPC1 Promoter Activators; AID 485313, 2010; Huh7 NPC1 promoter luciferase reporter, 24 h; Potency, µM (highest dose often 9.22 µM), without a hit: top-dose activation, hits mostly activators; hit rate 2.4% among 320,000; further: % of control where 0% means no effect; nearly all actives have a fitted effect of over 60% in size
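Stable NPC1-promoter luciferase Huh7 line; cpd (DMSO) 24 h, 37 °C, 5% CO2; Amplite luciferase reagent 10 min RT; luminescence readout. qHTS format.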
SMN2 splice up – qHTS Assay for Enhancers of SMN2 Splice Variant Expression; HEK293 SMN2-luciferase splicing reporter, luminescence, 30-36 h; Potency, µM (series often up to 46.1 µM), without a hit: top-dose activity change, positive = activation, hits mostly activators; hit rate 2.8% among 210,000; AID 1458, 2008; further: % of control where 0% means no effect; nearly all actives have a fitted effect of over 55% in size
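HEK293 cells carry an SMN2 […]–luciferase reporter in which exon 7 inclusion puts luciferase in frame. Cells were plated 10-12 h before compound addition, then incubated 30-36 h at 37C. ONE-Glo luminescence was read; sodium butyrate at 4.5 mM final served as control.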
An asterisk follows results filed as active; [ ] = remark or other dose. Sampled rows, rich in hits. Any-hit rate of the full collection: about 7.5%. The call rests on the fitted dose curve; in most records, active means well fitted curve in the direction sought with a large enough effect; inconclusive means small, poorly fitted or top-dose-only effect, or another doubt; inactive means no such curve, though single readings can be large; an effect the other way counts as inactive or inconclusive. Potency means the concentration at half of the fitted maximal effect.

Results for O=C(COC(=O)c1cnccn1)c1ccc(C2CCCCC2)cc1 ?
Rab9 prom act: 2%; ELG1 genotoxic: 0%; FLuc modulator: 2.4µM*; NPC1 promoter act: -1%

What do the screens show for `COc1ccc(S(=O)(=O)NCCC(=O)Nc2ccc(C)cc2)cc1`?
Rab9 prom act: -5%; ELG1 genotoxic: -1%; FLuc modulator: -2%; NPC1 promoter act: -3%

Results for O=C1CCCC2=C1C1O[C@](CCCCN3C(=O)c4ccccc4C3=O)(Cc3ccccc31)O2 ?
Rab9 prom act: 0%[1.84 µM]; FLuc modulator: 0%[11.5 µM]; NPC1 promoter act: -5%[1.84 µM]

How did Cc1ccc(S(=O)(=O)Nc2cc3c4c(c2)CCN4C(=O)CC3)cc1 do in these assays?
Rab9 prom act: 3%; ELG1 genotoxic: 10µM*; FLuc modulator: -1%; NPC1 promoter act: -8%

How did O=C(/C=C/c1ccc2c(c1)OCO2)N1CCCCC1 do in these assays?
Rab9 prom act: 1.6µM*; ELG1 genotoxic: inconclusive; FLuc modulator: 12µM*; NPC1 promoter act: 3.5µM*

Results for O=C(c1cc2ccccc2o1)N1CCN(S(=O)(=O)c2ccccc2)CC1 ?
Rab9 prom act: -4%; ELG1 genotoxic: -1%; FLuc modulator: 7%; NPC1 promoter act: -8%

How did COc1ccc(CNC(=O)c2csc(Cc3ccccc3)n2)cc1 do in these assays?
Rab9 prom act: 19%; ELG1 genotoxic: 7%; FLuc modulator: 19µM*; Luc counter: 6%; NPC1 promoter act: 4%; SMN2 splice up: inconclusive

What do the screens show for `Cc1occc1-c1nnc(SC(C)C(=O)Nc2ccccc2F)o1` (configuration not stated)?
Rab9 prom act: 2.8µM*; ELG1 genotoxic: inconclusive; FLuc modulator: 2%; NPC1 promoter act: inconclusive

Results for Cc1occc1C(=O)NNC(=O)CN1C(=O)NC2(CCCCC2)C1=O ?
Rab9 prom act: 0%; ELG1 genotoxic: -1%; FLuc modulator: 9%; NPC1 promoter act: -4%

How did O=C(Cc1ccc(-c2ccccc2)cc1)Nc1ccccc1 do in these assays?
Rab9 prom act: 16%; ELG1 genotoxic: inconclusive; FLuc modulator: -1%; NPC1 promoter act: 3%

Results for Cc1ccc2c(Cl)c(C(=O)Nc3cc(C)on3)sc2c1 ?
Rab9 prom act: 2.2µM*; ELG1 genotoxic: 8.2µM*; FLuc modulator: inconclusive; Luc counter: -2%; NPC1 promoter act: 2.8µM*; SMN2 splice up: inconclusive

Results for Cc1cccc(NC(=O)NNC(=O)c2sccc2-n2cccc2)c1 ?
Rab9 prom act: 2%; ELG1 genotoxic: -2%; FLuc modulator: inconclusive; Luc counter: 1%; NPC1 promoter act: 1%; SMN2 splice up: -1%

Results for O=C(Nc1ccccc1)NN(C(=O)CCl)c1ccccc1 ?
Rab9 prom act: -23%; ELG1 genotoxic: -24%; FLuc modulator: -3%; NPC1 promoter act: -26%

How did COc1cccc(NC(=O)Nc2nc(SC)ns2)c1 do in these assays?
Rab9 prom act: 1.4µM*; ELG1 genotoxic: inconclusive; FLuc modulator: 6.7µM*; NPC1 promoter act: 2.8µM*

What do the screens show for `Cc1ccc(NC(=O)COc2ccccc2C=O)cc1Cl`?
Rab9 prom act: 2.5µM*; ELG1 genotoxic: inconclusive; FLuc modulator: 0.85µM*; Luc counter: 1%; NPC1 promoter act: 2µM*

What do the screens show for `COc1ccc(Cc2nnc(NC(=O)c3cccs3)s2)cc1`?
Rab9 prom act: 1%; ELG1 genotoxic: inconclusive; FLuc modulator: inconclusive; Luc counter: 11%; NPC1 promoter act: 0%; SMN2 splice up: -7%

Results for CC1COC(C)(CC(=O)NN2C(=O)c3ccccc3C2=O)O1 (configuration not stated) ?
Rab9 prom act: -1%; ELG1 genotoxic: 0%; FLuc modulator: -1%; Luc counter: -1%; NPC1 promoter act: 0%

How did O=C1c2sc3nc4n(c(=O)c3c2CCC1Br)CCCCC4 (configuration not stated) do in these assays?
Rab9 prom act: inconclusive; ELG1 genotoxic: inconclusive; FLuc modulator: 19µM*; Luc counter: -6%; NPC1 promoter act: 29%; SMN2 splice up: -4%

Results for Cc1cnc(NC(=O)C2CCC(C(C)(C)C)CC2)s1 (configuration not stated) ?
Rab9 prom act: inconclusive; ELG1 genotoxic: 12%; FLuc modulator: 19µM*; NPC1 promoter act: 28%

How did O=C(COC(=O)c1ccco1)c1ccc(Cl)cc1 do in these assays?
Rab9 prom act: -6%; ELG1 genotoxic: 18%; FLuc modulator: 1.7µM*; NPC1 promoter act: -1%

Results for COc1ccc(NC(=O)Nc2ccc(F)cc2F)cc1 ?
Rab9 prom act: 2.8µM*; ELG1 genotoxic: inconclusive; FLuc modulator: 5.4µM*; Luc counter: -6%; NPC1 promoter act: 2.2µM*; SMN2 splice up: 20µM*

What do the screens show for `CCOc1cc(/C=N/Nc2nc(C)cc(=O)[nH]2)ccc1O`?
Rab9 prom act: 3%; ELG1 genotoxic: 3%; FLuc modulator: inconclusive; NPC1 promoter act: -2%

Results for Cc1ccnc(NC(=O)c2ccc3c(c2)C(=O)N(CC2CCCO2)C3=O)c1 (configuration not stated) ?
Rab9 prom act: -3%; ELG1 genotoxic: 7%; FLuc modulator: 21µM*; Luc counter: -14%; NPC1 promoter act: 1%; SMN2 splice up: -1%

How did Cc1ccccc1-c1nnc(Cc2ccccc2)o1 do in these assays?
Rab9 prom act: 4µM*; ELG1 genotoxic: inconclusive; FLuc modulator: 11µM*; Luc counter: -2%; NPC1 promoter act: 4µM*; SMN2 splice up: 11µM*

How did CCCCOC(=O)c1ccc(Nc2ncnc3c2cnn3-c2cccc(C)c2)cc1 do in these assays?
FLuc modulator: -7%

What do the screens show for `COCCNC(=O)c1cc(-c2ccc3c(c2)OCO3)on1`?
Rab9 prom act: 2.5µM*; ELG1 genotoxic: inconclusive; FLuc modulator: 6.7µM*; Luc counter: -16%; NPC1 promoter act: 1.6µM*; SMN2 splice up: 11µM*

Results for CCOC(=O)c1sc(NC(=O)C2CC2)cc1C ?
Rab9 prom act: 19%; ELG1 genotoxic: 6%; FLuc modulator: inconclusive; Luc counter: -1%; NPC1 promoter act: 8%; SMN2 splice up: 5%

How did Cc1ccc(NC(=O)Cn2c(=O)n(Cc3ccco3)c(=O)c3sc4ccccc4c32)c(C)c1 do in these assays?
FLuc modulator: 1%; SMN2 splice up: 4%
